High-throughput results deposited in PubChem BioAssay by National Center for Advancing Translational Sciences (NCATS).
FLuc inh-1 = inhibitors of firefly (Photinus pyralis) luciferase. P08659. purified P. pyralis luciferase, luminescence, biochemical. Potency, µM (top dose mostly 115 µM), actives largely listed as inhibitors. 2.5% of 76,000 active; further: on the % scale 0 is the no-effect control and ±100 the full control effect; nearly all actives have a fitted effect of over 65% in size
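Purified 10nM P. pyralis luciferase with 10uM D-luciferin and 10uM ATP in 50mM Tris acetate pH 7.5, 10mM Mg acetate, 0.01% Tween-20, 0.05% BSA. qHTS titration; luminescence read by CCD imager.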
3T3 cytotox = cytotoxic compounds in NIH 3T3 cells. NIH 3T3 viability, CellTiter-Glo ATP luminescence, 48-72 h. Potency, µM (doses to about 96.7 µM), for the others: top-dose activity change, negative = cytotoxicity, most hits filed as inhibitors. 4.3% of 94,000 active. AID 1345082; further: on the % scale 0 is the no-effect control and ±100 the full control effect; nearly all actives have a fitted effect of over 55% in size
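ATP-dependent luminescence (CellTiter-Glo) served as the viability signal for NIH 3T3 cells treated with compound for 48 or 72 hr at 37 °C.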
GPT2 inh = blocks human glutamate pyruvate transaminase 2; Q8TD30; Recombinant GPT2, coupled pyruvate oxidase/HRP Amplex Red fluorescence; Potency, µM (top dose mostly 57.7 µM), for the others: at the highest dose activity change, negative = inhibition, actives largely listed as inhibitors; 0.25% of 100,000 active; further: on the % scale 0 is the no-effect control and ±100 the full control effect; nearly all actives have a fitted effect of over 60% in size
Target sequence (Q8TD30 whole entry, looked up): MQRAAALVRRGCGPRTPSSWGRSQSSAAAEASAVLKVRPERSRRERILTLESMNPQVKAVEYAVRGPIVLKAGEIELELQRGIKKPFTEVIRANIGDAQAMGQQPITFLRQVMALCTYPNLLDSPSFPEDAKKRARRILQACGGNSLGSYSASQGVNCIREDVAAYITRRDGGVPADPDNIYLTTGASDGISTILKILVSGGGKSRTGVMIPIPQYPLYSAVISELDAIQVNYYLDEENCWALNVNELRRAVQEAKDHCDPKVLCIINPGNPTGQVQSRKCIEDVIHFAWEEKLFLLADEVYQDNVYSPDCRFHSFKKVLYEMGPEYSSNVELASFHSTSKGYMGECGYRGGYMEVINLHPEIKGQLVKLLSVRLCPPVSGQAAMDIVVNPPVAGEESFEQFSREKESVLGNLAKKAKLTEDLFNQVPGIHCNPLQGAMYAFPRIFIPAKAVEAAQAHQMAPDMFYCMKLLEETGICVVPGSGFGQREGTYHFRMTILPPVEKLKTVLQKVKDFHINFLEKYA
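Fluorescence of coupled pyruvate oxidase/HRP/Amplex Red system (50uM Amplex, 30 min, dark) reports pyruvate formed by GPT2. Enzyme reaction: 10ng/uL GPT2, 2mM L-alanine, 250uM a-KG, 30 min room temperature, pH 7.5; 50uM AOA control.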
NPR1 antag = antagonists of human natriuretic peptide receptor Npr1; P16066; HEK293 hNpr1 GloSensor cGMP, ANP-stimulated luminescence; Potency, µM (highest dose often 46.3 µM), for the others: top-dose activity change, negative = inhibition, most hits filed as inhibitors; 1.6% of 76,000 active; calls by dose curve; further: on the % scale 0 is the no-effect control and ±100 the full control effect; nearly all actives have a fitted effect of over 60% in size
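Compound pre-incubated 30 min at room temperature on GloSensor-loaded HEK293 cells stably carrying hNpr1 and the pGS-40F cGMP biosensor. Stimulation uses hNppA at 0.1 nM final; luminescence is taken at baseline and 20 min post-agonist.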
HEK293 tox = cytotoxic compounds in HEK 293 cells. HEK 293 viability, ATP luminescence (CellTiter-Glo), 48-72 h. Potency, µM (highest dose often 115 µM), without a hit: at the highest dose activity change, negative = cytotoxicity, usual class: inhibitors. 6.6% of 94,000 active. AID 1345083; further: on the % scale 0 is the no-effect control and ±100 the full control effect; nearly all actives have a fitted effect of over 60% in size
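CellTiter-Glo luminescence (cellular ATP) was read after 48 or 72 hr of compound exposure at 37 degree Celsius. Cells were HEK 293 plated at 250 cells/well.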
FLuc SDR no ATP = stabilizes firefly luciferase without ATP. 7.8% of 1,300 active. shares compounds with FLuc inh-1. Purified FLuc-C-HiBiT, Nano-Glo HiBiT luminescence, no ATP. AID 1963318. Potency, µM (doses to about 32.7 µM), for inactives: top-dose activation (signal gain), usual class: activators; further: nearly all actives have a fitted effect of over 55% in size
FLuc SDR ATP = stabilizes firefly luciferase with ATP present. Potency, µM (titrated, usually from 32.7 µM), without a hit: at the highest dose activation (gain of signal), hits mostly activators. purified FLuc-C-HiBiT + ATP, HiBiT complementation luminescence. AID 1963319. 8.7% of 1,300 active. shares compounds with FLuc inh-1;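 further: signal reports ligand binding via conformational change of the enzyme rather than luciferase catalysis; % of control where 0% means no effect; nearly all actives have a fitted effect of over 55% in size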
FLuc inh-2 = inhibitors of firefly luciferase enzymatic activity; purified FLuc-C-HiBiT enzyme, luciferin luminescence; 42% of 1,300 active; shares compounds with FLuc inh-1; AID 1963320; Potency, µM (titrated, usually from 32.7 µM), for inactives: top-dose activity change, negative = inhibition, most hits filed as inhibitors; further: on the % scale 0 is the no-effect control and ±100 the full control effect; nearly all actives have a fitted effect of over 70% in size
Starred values were filed as active, the others as inactive; [ ] = remark or other dose. Most compounds without a hit are left out; they make up all but 10% or so of the library. Unless noted, the call rests on the fitted dose curve; in most records, active means well fitted curve in the direction sought with a large enough effect; inconclusive means small, poorly fitted or top-dose-only effect, or another doubt; inactive means no such curve, though single readings can be large; an effect the other way counts as inactive or inconclusive. Potency means the concentration at half of the fitted maximal effect.

How did Cc1c(-c2ccccc2)[nH]c2c(CNC(=O)C3=NN(C)C(=O)CC3)cc(Cl)cc12 do in these assays?
FLuc inh-1: 4µM*; 3T3 cytotox: 45µM*; GPT2 inh: 0%; NPR1 antag: -29%; HEK293 tox: 45µM*; FLuc SDR no ATP: 12%; FLuc SDR ATP: 9%; FLuc inh-2: inconclusive

How did Cc1ccc(C2=NC(c3ccccc3)=Nc3ccc(Cl)cc3N2)cc1 do in these assays?
FLuc SDR no ATP: 13%; FLuc SDR ATP: 10%; FLuc inh-2: -9%

How did COc1ccc(C)cc1NC(=O)C1CCN(C(=O)c2ncn3c2COC(c2ccc(F)cc2)C3)CC1 (stereo not given) do in these assays?
FLuc inh-1: 7.1µM*; 3T3 cytotox: -9%; GPT2 inh: inactive; NPR1 antag: -25%; HEK293 tox: -13%; FLuc SDR no ATP: 12%; FLuc SDR ATP: inconclusive; FLuc inh-2: inconclusive

Results for Cn1ncc2c(C(=O)NCCc3ccccc3)cc(-c3cccc(F)c3)nc21 ?
3T3 cytotox: -30%; HEK293 tox: inconclusive

How did Cn1ccc2c(C(=O)NCC3CCOCC3)nc(-c3cccc(N4CCOCC4)c3)cc21 do in these assays?
FLuc inh-1: inactive; 3T3 cytotox: inconclusive; GPT2 inh: inactive; NPR1 antag: 0%[70.6 µM]; HEK293 tox: inconclusive

What do the screens show for `COC(=O)CCCNC(=O)[C@@]1(O)C[C@@H](O)[C@H](O)[C@@H](NC(=O)Nc2ccc(C)cc2)C1`?
FLuc inh-1: inactive; 3T3 cytotox: -13%[174 µM]; GPT2 inh: inconclusive; NPR1 antag: -3%[70.6 µM]; HEK293 tox: -21%[172 µM]

What do the screens show for `CC(C)C[C@H]1NC(=O)[C@@H]2C[C@@H](NC(=O)CS(=O)(=O)c3ccccc3)CCN2C1=O`?
FLuc inh-1: inactive; 3T3 cytotox: 5%[174 µM]; GPT2 inh: inactive; NPR1 antag: 1%[70.6 µM]; HEK293 tox: inactive

Results for Cn1nc(C2CCCN(C(=O)CCc3ccccc3)C2)n(C2CCCC2)c1=O (stereo not given) ?
FLuc inh-1: inactive; 3T3 cytotox: inconclusive; GPT2 inh: inactive; NPR1 antag: -24%; HEK293 tox: inconclusive

What do the screens show for `Clc1ccc(Nc2ncc(-c3cccnc3)c3c2OCC3)cc1`?
FLuc inh-1: 5µM*; 3T3 cytotox: inconclusive; GPT2 inh: 4%[88.5 µM]; NPR1 antag: -22%[70.6 µM]; HEK293 tox: inconclusive; FLuc SDR no ATP: 11%[49.3 µM]; FLuc SDR ATP: 8%[49.3 µM]; FLuc inh-2: inconclusive

How did COCCNC(=O)N1CCCC(CNC(=O)c2cccc3ccccc23)C1 (stereo not given) do in these assays?
FLuc inh-1: inactive; 3T3 cytotox: -19%; GPT2 inh: -1%; NPR1 antag: -2%; HEK293 tox: 3%

Results for COC(=O)c1c(-c2cccs2)csc1NC(=O)c1ccc(C)cc1 ?
FLuc SDR no ATP: 11%; FLuc SDR ATP: 8%; FLuc inh-2: inconclusive

What do the screens show for `CSc1ccc(/C=C/c2nc3ccccc3n2S(=O)(=O)c2ccc(Br)cc2)cc1`?
FLuc SDR no ATP: 7.9µM*; FLuc SDR ATP: inconclusive; FLuc inh-2: 0.7µM*

How did Cc1ccc(OCCC2CCN(C(=O)CCc3ccccc3)C2)cc1 (stereo not given) do in these assays?
FLuc inh-1: inactive; 3T3 cytotox: inconclusive; GPT2 inh: inconclusive; NPR1 antag: -1%; HEK293 tox: inconclusive

Results for Cc1c(Cl)cccc1-n1nnc(-c2nc(-c3ccc4c(c3)OCO4)no2)c1C ?
FLuc SDR no ATP: 18%; FLuc SDR ATP: 16%; FLuc inh-2: 11µM*

What do the screens show for `CCCOc1ccccc1C(=O)Nc1ccc(-c2nc3ccc(C)cc3s2)cc1`?
FLuc SDR no ATP: inconclusive; FLuc SDR ATP: inconclusive; FLuc inh-2: 6.2µM*

How did Fc1ccccc1-c1ncc[nH]1 do in these assays?
3T3 cytotox: 1%[230 µM]; GPT2 inh: -2%[88.5 µM]; HEK293 tox: inactive

How did CCCC1c2nccn2CCCN1C(=O)c1ccncc1F (stereo not given) do in these assays?
FLuc inh-1: inactive; 3T3 cytotox: -9%; GPT2 inh: 0%; NPR1 antag: 2%; HEK293 tox: -10%

How did Cc1cc2nc3n(c(=O)c2n1CC(=O)NCc1ccc(Cl)cc1)CCCCC3 do in these assays?
FLuc inh-1: inactive; 3T3 cytotox: inconclusive; GPT2 inh: inactive; NPR1 antag: -4%; HEK293 tox: inconclusive

How did COc1cccc(CCC(=O)N2CCCN(C)c3ccccc32)c1 do in these assays?
FLuc inh-1: inactive; 3T3 cytotox: inconclusive; GPT2 inh: inactive; NPR1 antag: -6%; HEK293 tox: inconclusive

What do the screens show for `CCCn1ncc(-c2nc(-c3ccncc3)no2)c1C`?
FLuc inh-1: 2.5µM*; 3T3 cytotox: inconclusive; GPT2 inh: -7%; NPR1 antag: inconclusive; HEK293 tox: 35µM*; FLuc SDR no ATP: inconclusive; FLuc SDR ATP: inconclusive; FLuc inh-2: 8.8µM*

Results for O=C(NCc1ccc(F)cc1)C1CCN(C(=O)c2ncn3c2COC(c2ccccc2)C3)CC1 (stereo not given) ?
FLuc inh-1: 14µM*; 3T3 cytotox: -13%; GPT2 inh: inactive; NPR1 antag: 0%; HEK293 tox: -6%; FLuc SDR no ATP: 16%; FLuc SDR ATP: inconclusive; FLuc inh-2: 5.6µM*

What do the screens show for `O=C(c1ccc2cc[nH]c2c1)N1CCC2(CC1)N=C(c1cccc(Br)c1)NO2`?
FLuc inh-1: inactive; 3T3 cytotox: inconclusive; GPT2 inh: 1%; NPR1 antag: inconclusive; HEK293 tox: inconclusive
